Screening data (PubChem BioAssay)
SMN2 splice enh = qHTS Assay for Enhancers of SMN2 Splice Variant Expression | HEK293 SMN2-luciferase splicing reporter, luminescence, 30-36 h | AID 1458, 2008 | hit rate 2.8% among 210,000 | Potency, µM (highest dose often 46.1 µM), inactives show at the top dose activity change, positive = activation, usual class: activators; note: % of control where 0% means no effect; nearly all actives have a fitted effect of over 55% in size
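qHTS luciferase splicing reporter: luminescence rises when SMN2 exon 7 is included in transfected HEK293 cells. Compound exposure lasted 30-36 h at 37C, with 4.5 mM final sodium butyrate as control, followed by a ONE-Glo read.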
FLuc modulator = qHTS profiling assay for firefly luciferase inhibitor/activator using purifed enzyme and Km concentrations of substrates (counterscreen for miR-21 project); Luciferin 4-monooxygenase (Photinus pyralis), P08659; purified FLuc, Km substrates, luminescence inhibition; Potency, µM (doses to about 57.5 µM), for the others: at the top dose activity change, negative = inhibition, hits mostly inhibitors; hit rate 6.9% among 360,000;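 note: plate controls were vehicle for no effect and reference inhibitor for full effect; nearly all actives have a fitted effect of over 55% in size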
Target sequence (P08659 whole entry, looked up): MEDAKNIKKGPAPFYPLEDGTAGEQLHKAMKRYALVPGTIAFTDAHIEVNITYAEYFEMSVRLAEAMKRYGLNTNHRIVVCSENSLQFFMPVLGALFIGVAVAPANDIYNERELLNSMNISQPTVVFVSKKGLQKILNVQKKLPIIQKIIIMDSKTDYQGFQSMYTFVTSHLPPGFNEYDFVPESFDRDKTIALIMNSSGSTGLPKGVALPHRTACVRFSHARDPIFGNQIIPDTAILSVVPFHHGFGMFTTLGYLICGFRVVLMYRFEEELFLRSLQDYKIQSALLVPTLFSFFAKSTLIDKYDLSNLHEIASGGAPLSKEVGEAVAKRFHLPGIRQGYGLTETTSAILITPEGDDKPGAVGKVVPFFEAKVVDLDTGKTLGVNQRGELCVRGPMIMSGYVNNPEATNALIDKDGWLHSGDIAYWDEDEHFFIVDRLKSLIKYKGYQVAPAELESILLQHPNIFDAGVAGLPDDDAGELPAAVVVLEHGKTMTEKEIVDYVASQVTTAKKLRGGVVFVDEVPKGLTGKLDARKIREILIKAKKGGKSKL
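Purified P. pyralis luciferase (10nM final) with 10uM D-luciferin and 10uM ATP (Km levels) in 50mM Tris acetate pH 7.5, 10mM Mg acetate, 0.01% Tween-20, 0.05% BSA; qHTS 6-point titration, ~60 µM downward; luminescence read.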
ELG1 DNA repair = qHTS screen for small molecules that inhibit ELG1-dependent DNA repair in human embryonic kidney (HEK293T) cells expressing luciferase-tagged ELG1. HEK293T ELG1-luciferase reporter, luminescence, 16 h; DNA damage induced by 5-fluorouridine. Potency, µM (series often up to 46.1 µM), for the others: top-dose activity change, negative = inhibition, usual class: inhibitors. hit rate 2.3% among 330,000. AID 504467, 2011; note: % is set by controls: 0 for no effect and ±100 for the full control effect; nearly all actives have a fitted effect of over 55% in size
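Reporter activity after DNA damage by 5-fluorouridine is monitored. Compound-treated cells incubate 16 hr at 37 °C, then ONE-Glo is added for 30 min before luminescence reading.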
Rab9 prom act = qHTS Assay for Rab9 Promoter Activators. Huh7 Rab9 promoter-luciferase reporter, luminescence, 24 h. Potency, µM (titrated, usually from 9.22 µM), inactives show at the highest dose activation, negative = inhibition, hits mostly activators. hit rate 2.8% among 320,000; note: % of control where 0% means no effect; nearly all actives have a fitted effect of over 60% in size
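Luciferase signal after 10 min detection reagent at ambient indicates Rab9 promoter upregulation; stably transfected Huh7 cells were treated 24 h with compound in DMSO at 37 °C, 5% CO2.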
ELG1 genotoxic = qHTS screen for small molecules that induce genotoxicity in human embryonic kidney (HEK293T) cells expressing luciferase-tagged ELG1. HEK293T ELG1-luciferase reporter, luminescence, 16 h. Potency, µM (series often up to 46 µM), for inactives: at the top dose activity change, positive = activation, hits mostly activators. hit rate 1.3% among 330,000. AID 504466, 2011; note: % of control where 0% means no effect; nearly all actives have a fitted effect of over 60% in size
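16 hr compound incubation (37 °C, 5% CO2) of HEK293T cells carrying luciferase-tagged ELG1; luciferase then measured by ONE-Glo luminescence after 30 min at RT.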
NPC1 promoter act = qHTS Assay for NPC1 Promoter Activators; Huh7 NPC1 promoter luciferase reporter, 24 h; Potency, µM (series often up to 9.22 µM), for inactives: at the highest dose activation, usual class: activators; hit rate 2.4% among 320,000; note: % of control where 0% means no effect; nearly all actives have a fitted effect of over 60% in size
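Luminescence from an NPC1 promoter-driven luciferase reporter in stably transfected Huh7 cells was measured after 24 h compound treatment at 37 °C, followed by 10 min ambient incubation with luciferase detection reagent.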
* = called active by the depositor; ? = inconclusive; / = no result given; [ ] = another dose, or the depositor's remark. Only some compounds are listed: those with a hit (about 9.2% of all), similar ones and a draw of the others. Calls come from the whole dose curve; as a rule, active = well fitted curve in the direction sought with a large enough effect; inconclusive = small, poorly fitted or top-dose-only effect, or another doubt; inactive = no such curve, though single readings can be large; an effect the other way counts as inactive or inconclusive. Potency is the fitted concentration of half-maximal effect.

SMILES	SMN2 splice enh	FLuc modulator	ELG1 DNA repair	Rab9 prom act	ELG1 genotoxic	NPC1 promoter act
Oc1ccc(Br)cc1-c1cc(-c2ccccc2)n[nH]1	-20%	-16%	-2%	-3%	-2%	-5%
Cc1ccc(C2(C)NC(=O)N(CC(=O)N(C)CC(=O)Nc3cccc4ccccc34)C2=O)cc1 (centres undefined)	/	2%	-2%	-4%	-2%	-2%
Cc1ccccc1C(=O)N1CCN(c2ccc(NC(=S)NC(=O)c3ccco3)cc2)CC1	/	-1%	?	-16%	-16%	-6%
COc1ccc(NC(=O)CSc2ccccc2)c(OC)c1	22µM*	27µM*	?	4µM*	15%	?
COc1ccc(C(=O)Nc2ccc3nc(N4CCN(C)CC4)cc(C)c3c2)c(OC)c1	/	17µM*	2%	0%	7%	0%
CC(=O)C1=C(O)C(=O)N(c2ccc(Br)cn2)C1c1ccc(F)cc1 (centres undefined)	1%	-6%	?	4µM*	?	2.2µM*
O=C(Nc1ccc(F)cc1)c1ccc2c(=O)n3c(nc2c1)CCCCC3	/	13µM*	?	4.5µM*	?	3.2µM*
Cc1ccc(C)c(N(C)C(=O)CCNC(=O)Cn2cnc3ccccc3c2=O)c1	-18%	1%	/	/	/	/
COc1cc(/C=C2/SC(=O)N(Cc3ccccc3)C2=O)ccc1OCc1ccncc1	-17%	3%	10µM*	7%	-8%	3%
O=C(CCSCc1ccccc1F)N1CCN(c2ccccn2)CC1	?	19µM*	?	?	18µM*	24%
CC(=O)c1ccc(OCCCOc2cccc3cccnc23)cc1	/	-12%	13%	-2%	-7%	-9%
Cc1ccc(-c2c(=O)n(OCc3ccccn3)c3ccccc3[n+]2[O-])cc1	/	1%	?	-9%	4%	-9%
Cc1cc(N2CCOCC2)nc2ccccc12	?	?	?	13%	14%	-5%
COc1ccc(-c2nnc(Nc3nc4c(OC)cccc4s3)o2)cc1	1%	5.4µM*	-12%	-9%	?	7%
CC(=O)Nc1ccc(/C=N/Nc2nc3ccccc3s2)cc1	/	0.95µM*	?	0.45µM*	2.6µM*	0.71µM*
CCOc1ccc(OCCC(=O)OCC(=O)NC2CCCCC2)cc1	/	?	22%	0%	4%	2%
COc1cccc(Nc2nnc(SCC(=O)N(CC(C)C)CC(C)C)s2)c1	/	11µM*	-22%	-15%	-11%	-2%
CSc1nc2sc(-c3ccccc3)cc2c(=O)n1N	2.8µM*	?	?	0.63µM*	?	1.3µM*
CCOc1ccc(C(=O)Nc2cc(C)ccn2)cc1	?	1.3µM*	?	0.32µM*	-10%	0.71µM*
NC(=O)c1ccsc1NC(=O)c1coc2ccccc2c1=O	11µM*	2.4µM*	?	2µM*	7.3µM*	?
Cc1cc(C(=O)Nc2cccc(/C=C/C(=O)O)c2)c(C)o1	8%	13µM*	-4%	5%	1%	2%
Cc1ccc(Nc2ncnc3sc(C)c(C)c23)cc1C	?	?	?	0%	?	3%
O=C(CC1SC(N2CCCC2)=NC1=O)Nc1ccc(C(=O)N2CCN(c3cccc(Cl)c3)CC2)cc1 (centres undefined)	/	0%	?	0%	-7%	-6%
CCc1ccccc1NC(=O)c1cc2nc(-c3ccc(Br)cc3)cc(C(F)(F)F)n2n1	/	1%	/	/	/	/
CC(C)(C)c1cc2nc(N)nc(N)n2n1	/	-18%	22%	-8%	1%	0%
SMILES	SMN2 splice enh	FLuc modulator	ELG1 DNA repair	Rab9 prom act	ELG1 genotoxic	NPC1 promoter act
CCCc1ccc(OCc2ccc(C(=O)N/N=C/c3cccnc3)o2)cc1	/	?	?	0.45µM*	0.82µM*	0.4µM*
O=C(Nc1cnc(N2CCN(c3ccccc3)CC2)c(C(=O)O)c1)c1cccs1	/	-2%	/	/	/	/
Cc1cc(-c2nnc(CCC(=O)N3CCN(Cc4cccc(F)c4)CC3)o2)c(C)o1	/	-15%	-11%	-3%	2%	-8%
O=C1/C(=N\S(=O)(=O)c2cccs2)C([n+]2ccccc2)=C([O-])c2ccccc21	/	1%	2.6µM*	-37%	-17%	-25%
Cc1c(NC(=O)c2ccc3c(c2)OCO3)cccc1-c1nc2ccccc2s1	-11%	3.4µM*	-21%	3%	4%	5%
Cc1ccc2oc(=O)c3cc(C(=O)NCCCOC(C)C)sc3c2c1	18%	2%	/	/	/	/
COc1ccc(-c2[nH]ncc2C(=O)NCc2ccccc2OC)cc1	10%	2%	/	/	/	/
Cc1cc2nc(-c3ccc(SCC(=O)Nc4nccs4)nc3)[nH]c2cc1C	?	?	?	2.5µM*	?	3.5µM*
COc1ccc(-c2nnc(SCC(=O)Nc3cccc(Cl)c3)o2)cc1	13µM*	1%	?	2µM*	?	?
COc1cccc(-n2nc(-c3ccnn3-c3ccc(C)cc3)c(=O)n(C)c2=O)c1	-11%	-3%	21µM*	2%	2%	0%
COc1ccc(S(=O)(=O)N2CCCC2CNC(=O)C(=O)Nc2cccc(F)c2)cc1 (centres undefined)	/	3%	?	-5%	-3%	-1%
Cc1ccc(N=C2NC(=O)/C(=C\c3ccco3)S2)cc1	16%	17µM*	?	?	?	?
O=C1CSc2ccc(C(=O)NCCc3ccc(Cl)cc3Cl)cc2N1	/	/	26µM*	/	-8%	/
COc1ccc2c(Sc3ccccc3)c(C(=O)NCCN(C)C)[nH]c2c1	/	4.8µM*	/	/	/	/
CCOc1ccc(NC(=O)c2ccccc2O)cc1	3.2µM*	0.54µM*	?	1.6µM*	?	1.4µM*
NC(=O)N/N=C/c1ccc(N2CCOCC2)s1	10%	?	-12%	2%	8%	0%
CCOc1cc(/C=C/C(=O)c2ccc(OC)c(CN3CCOCC3)c2)cc(Br)c1O	/	2%	18µM*	1%	-8%	-6%
CCN1C=C(Cc2ccc(OC)cc2)C2=C(C1)C(c1ccc(OC)cc1)C(C#N)=C(N)O2 (centres undefined)	-17%	-3%	21µM*	-4%	-10%	-5%
O=C(c1scc2c1CCCC2)N1CCCCC1	-5%	1%	2%	-4%	2%	0%
Cc1ccccc1NC(=S)c1nc2ccccc2[nH]1	29%	11µM*	?	27%	7%	25%
C/C(=N\NC(=O)COc1ccccc1)c1ccc(O)cc1	/	?	?	21%	9%	18%
